# Compound activity: PubChem BioAssay, National Center for Advancing Translational Sciences (NCATS)
# An excerpt weighted towards active compounds, which were near 8.1% of everything screened.
# VP16 counter: inhibits Gal4-VP16 luciferase reporter, ROR gamma counter-screen | hit rate 3.5% among 310,000 | Potency, µM (series often up to 53.6 µM), without a hit: at the top dose activity, negative = inhibition, hits mostly inhibitors | Drosophila S2 Gal4-VP16 UAS-luciferase, luminescence, 20 h;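 also: Gal4-VP16 expression switched on by copper sulfate through the metallothionein promoter; % is scaled to controls: 0 for no effect and ±100 for the full control effect; nearly all actives have a fitted effect of over 50% in size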
# Sfp inh: inhibitors of Bacillus subtilis Sfp phosphopantetheinyl transferase; Biochemical Sfp PPTase activity, qHTS; Potency, µM, inactives show largest response in the series, negative = inhibition, actives largely listed as inhibitors; Q9F4F7; hit rate 3.5% among 310,000;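 also: the enzyme is Sfp with the accession as filed and its product quenches rhodamine fluorescence; 0% = enzyme reaction without inhibitor and -100% = no enzyme wells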
#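 With Hepes-Na pH 7.6 buffer containing 10 mM MgCl2, Sfp (15 nM) modified BHQ-2-YbbR (12.5 uM) using rhodamine-CoA (5 uM). Two reads 30 minutes apart at 525/598 nm yielded each well's rate.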
# ClpP mod: qHTS Assay for Activators of ClpP; ATP-dependent Clp protease proteolytic subunit (Bacillus subtilis (strain 168)), P80244; purified B. subtilis ClpP, FRET peptide cleavage, 20 min; Potency, µM (titrated, usually from 57.5 µM), inactives show top-dose activity change, negative = active; hit rate 1.9% among 340,000; active = well fitted falling curve with a large enough effect; inconclusive = small, poorly fitted or top-dose-only effect; inactive = no such curve, though single readings can be large or run the other way; also: the source files actives as falling curves though it sought activators and does not explain the sign; nearly all actives have a fitted effect of over 65% in size
# Target sequence (P80244 whole entry, looked up): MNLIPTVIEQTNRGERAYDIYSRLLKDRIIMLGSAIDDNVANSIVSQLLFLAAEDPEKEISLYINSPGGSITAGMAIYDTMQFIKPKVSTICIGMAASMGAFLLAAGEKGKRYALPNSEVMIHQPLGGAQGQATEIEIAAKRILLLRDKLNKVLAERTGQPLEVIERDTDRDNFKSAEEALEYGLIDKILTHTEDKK
#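 FRET quenching reversal measured ClpP activation: 10 microg/mL B. subtilis ClpP at pH 8 with the FRET-FV decapeptide, read at 430 nm after 320 nm excitation. The 20-min minus 0-min signal was scaled between DMSO/no-enzyme wells and ADEP (5.8 microM final).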
# PINK1 expr mod: PINK1 expression modulation | PINK1 immunofluorescence, high-content cytometry, 24 h | Potency, µM (top dose mostly 76.6 µM), without a hit: at the highest dose activation (PINK1 increase), most hits filed as activators | hit rate 0.2% among 410,000 | AID 624263; active = well fitted activation curve with a large enough effect; inconclusive = small, poorly fitted or top-dose-only effect; cell line not stated here; also: % of control where 0% means no effect; nearly all actives have a fitted effect of over 65% in size
#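 Decision-based qHTS: stable cells, 24 h exposure to five compound concentrations, CCCP as control. Fixed cells stained for PINK1 plus nuclear, mitochondrial and cell markers, cytometer read.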
# RORg inh: inhibitors of mouse ROR gamma transcriptional activity; Potency, µM (series often up to 53.6 µM), inactives show at the top dose activity change, negative = inhibition, hits mostly inhibitors; hit rate 5.4% among 310,000; Drosophila S2 Gal4-RORgamma UAS-luciferase reporter, 20 h; P51450; also: % is scaled to controls: 0 for no effect and ±100 for the full control effect; nearly all actives have a fitted effect of over 60% in size
#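 ROR gamma transcriptional activity was tracked as Gal4-UAS luciferase output in stably transfected Drosophila Schneider cells, with compound added 1 hr before 700 uM copper sulfate induction and a 20 hr ambient-temperature incubation.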
# Epigenetic reg: epigenetic control regulation, reporter derepression; murine LDR cells, GFP reporter derepression, 30 h; Potency, µM (series often up to 53.9 µM), for the others: at the highest dose GFP activation, actives largely listed as activators; hit rate 0.2% among 280,000; AID 1865; also: % of control where 0% means no effect; nearly all actives have a fitted effect of over 60% in size
#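 Murine LDR cells carrying a silenced, genomically integrated CMV-driven GFP reporter were exposed to compound for 30 hours at 37 C. After PBS washes, GFP-positive cells (20–120 um objects) were counted by laser-scanning microplate cytometry.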
# The depositor's hits bear a star; u = inconclusive; x = no result given; [ ] = remark or other dose. Unless noted, calls follow the shape of the dose curve; as a rule, active = well fitted curve in the direction sought with a large enough effect; inconclusive = small, poorly fitted or top-dose-only effect, or another doubt; inactive = no such curve, though single readings can be large; an effect the other way counts as inactive or inconclusive. Potency is read from the fitted curve at half-maximal effect.
SMILES,VP16 counter,Sfp inh,ClpP mod,PINK1 expr mod,RORg inh,Epigenetic reg
COc1cc(OC)cc(C(=O)NC(=S)Nc2cc3oc4ccccc4c3cc2OC)c1,u,-4%,-9%,-2%,1.4µM*,-3%
O=Cc1ccccc1C=O,-23%,11µM*,x,x,-3%[10 µM],x
CCSc1nc(N)c(C#N)c(-c2ccco2)c1C#N,u,5%,u,0%,7%,-2%
Cc1ccc([N+](=O)[O-])cc1N,0%,24%,1%,0%,2%,1%
COc1ccc(C2C(=O)N(C3CCCCC3)CC(=O)N2CCc2ccc(OC)c(OC)c2)cc1 (stereo not drawn),x,x,1%,0%,x,4%
CC(=O)c1ccc(NC(=O)c2ccc(CN3C(=O)CCn4nc(C)cc43)cc2)cc1,x,x,0%,1%,x,1%
O=C(CCSc1nc(-c2ccc3c(c2)OCO3)cc(C(F)(F)F)n1)NCc1ccco1,1%,40µM*,4%,6%,-38%,2%
CO[C@@H]1COC(=O)[C@@H](C)NC(=O)C/C=C\[C@@H](C)[C@H](NS(=O)(=O)c2ccc(C)cc2)COC(=O)[C@H](C)NC(=O)C/C=C\[C@H]1C,-5%[10 µM],13%,x,x,-4%[10 µM],0%[10.1 µM]
Cc1ccc2ccc(C(Nc3ccccc3)c3ccccc3)c(O)c2n1 (stereo not drawn),x,x,-3%,x,x,x
CCc1ccc(NC(=O)Cn2ccn(-c3ccc(OC)cc3)c(=O)c2=O)cc1,x,x,u,0%,x,0%
Cc1ccc2[nH]c3c(c2c1)CCCC3=O,-1%,-8%,u,0%,31%,-3%
CCOc1ccc(-c2c(C(=O)N/N=C/c3ccc(OC(C)C)cc3)nnn2-c2nonc2N)cc1,-12%,6%,u,2%,0%,-1%
S=c1nc(-c2ccccc2)c(-c2ccccc2)n[nH]1,-20%,-3%,0%,2%,8.9µM*,2%
Nc1ccc2oc(-c3ccc4nc[nH]c4c3)nc2c1,u,-4%,u,-3%,u,1%
NC(=O)/C(=C/c1ccco1)C(N)=S,-7%,18µM*,0%,-1%,-17%,-1%
Cc1ccc(C2=NC(C(F)(F)F)(C(F)(F)F)c3c(n(-c4ccc(F)cc4)c(=O)[nH]c3=O)N2)cc1,-12%,19%,1%,40µM*,u,0%
Cc1ccc(NC(=O)CSc2nnc(-c3ccco3)c(-c3ccco3)n2)cc1,-3%,8.9µM*,0%,5%,0%,1%
CC(=O)c1c(N2CCN(Cc3ccccc3)CC2)[nH]c(-c2ccccc2)nc1=S,u,11%,1%,x,14µM*,-1%
CCN(Cc1ccncc1)Cc1ccc2c(c1)CN(C(=O)c1cccc3c(C)c(C)[nH]c13)CCO2,x,x,x,2%,x,x
COc1ccc(-c2nnc(SCC(=O)NCc3ccccc3)nc2-c2ccc(OC)c(OC)c2)cc1OC,x,x,-1%,6%,x,-1%
Cc1cc(C)nc(/N=C(\N)N(Cc2ccccc2)Cc2ccccc2)n1,-9%,13%,x,u,11µM*,-6%
Cc1ccccc1C(=O)N=c1c(C#N)cc2c(=O)n3cccc(C)c3nc2n1Cc1ccco1,-11%,50µM*,x,x,3%,11%
O=C(CNC(=O)c1ccc(Br)o1)NCc1cccc(Cl)c1,-7%,89µM*,0%,-1%,5%,x
N#Cc1c(-c2ccccc2)cc(C2CC2)nc1SCC(=O)O,4%,-18%,-3%,-2%,-2%,0%
O=C(O)C1OC(O)C(O)C(O)C1O (stereo not drawn),-6%,11%,x,x,-3%,1%
SMILES,VP16 counter,Sfp inh,ClpP mod,PINK1 expr mod,RORg inh,Epigenetic reg
COCCn1c(-c2ccccc2Cl)nc2c(c(=O)c3ccccc3n2C)c1=O,0%,15%,18µM*,0%,-26%,0%
CC(NC(=O)/C(C#N)=C/c1ccc(N2CCOCC2)cc1)c1ccccc1 (stereo not drawn),u,5%,x,1%,2%,x
COc1ccc2[nH]cc(C(=O)CN3CCN(C/C=C/c4ccccc4)CC3)c2c1,-4%,13%,x,x,0%,10µM*
CC(C)CNC(=S)NC1CCCC1,u,-4%,0%,3%,10µM*,0%
Nc1ncc(O)c(N)n1,-6%,u,x,x,10%,x
CC(C)CNC(=O)COc1ccc2c3c(c(=O)oc2c1)CCC3,-8%,-6%,25µM*,-3%[38.3 µM],5%,-2%
CCOc1ccc(-c2nnc(NC(=O)CCCOc3cccc(C)c3)o2)cc1,u,6%,-4%,2%,6.3µM*,0%
CCOC(=O)COC(=O)c1ccc(O)cc1,14%,12%,-2%,0%[38.3 µM],34%,3%
O=C(CC1S/C(=N/N=C2CCCCCC2)NC1=O)Nc1ccccc1C(F)(F)F (stereo not drawn),u,11%,x,0%,5.6µM*,x
O=C(NCCCO)Nc1ccc2nc(-c3ccco3)c(-c3ccco3)nc2c1,-2%,14µM*,x,x,-28%,-2%
O=C(N/N=C/c1ccc([N+](=O)[O-])s1)c1cccc(Br)c1,1.3µM*,-17%,1%,-2%,1.1µM*,-1%
COc1cc(N)c(Cl)cc1C(=O)OCC(=O)Nc1cccnc1Cl,x,x,28µM*,4%,x,x
Cc1ccc(S(=O)(=O)Nc2cc3c(cc2NCc2ccccc2)n(C)c(=O)n3C)c(C)c1,x,x,4%,6%,x,3%
COc1ccc(NC(=O)c2cc([N+](=O)[O-])ccc2NC(=O)CNCc2ccccn2)c(OC)c1,-16%,45µM*,-3%,5%,u,x
Cc1cc(C(C)(C)CC(C)(C)C)ccc1OCCOCC[N+](C)(C)Cc1ccccc1,18µM*,u,2%,-1%,u,0%
COc1ccc(N(CC(=O)Nc2ccc(C)cc2)S(=O)(=O)c2c(C)noc2C)cc1,-5%,16%,0%,2%,7%,x
Cc1ccc(CN2CCC(=O)N(Cc3ccccn3)CC2)c(C)c1,x,x,x,1%,x,x
Cc1cccc(NC(=S)NCc2ccco2)n1,4.5µM*,-28%,x,1%,1.3µM*,0%
